Legend:
[1] = biological target: T1, Inhibitor of nuclear factor kappa-B kinase subunit epsilon (Homo sapiens) (UniProt Q14164); settings: at 1 µM;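 note: reported values are averaged percent inhibition figures against human IKKε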
T1 sequence (whole entry): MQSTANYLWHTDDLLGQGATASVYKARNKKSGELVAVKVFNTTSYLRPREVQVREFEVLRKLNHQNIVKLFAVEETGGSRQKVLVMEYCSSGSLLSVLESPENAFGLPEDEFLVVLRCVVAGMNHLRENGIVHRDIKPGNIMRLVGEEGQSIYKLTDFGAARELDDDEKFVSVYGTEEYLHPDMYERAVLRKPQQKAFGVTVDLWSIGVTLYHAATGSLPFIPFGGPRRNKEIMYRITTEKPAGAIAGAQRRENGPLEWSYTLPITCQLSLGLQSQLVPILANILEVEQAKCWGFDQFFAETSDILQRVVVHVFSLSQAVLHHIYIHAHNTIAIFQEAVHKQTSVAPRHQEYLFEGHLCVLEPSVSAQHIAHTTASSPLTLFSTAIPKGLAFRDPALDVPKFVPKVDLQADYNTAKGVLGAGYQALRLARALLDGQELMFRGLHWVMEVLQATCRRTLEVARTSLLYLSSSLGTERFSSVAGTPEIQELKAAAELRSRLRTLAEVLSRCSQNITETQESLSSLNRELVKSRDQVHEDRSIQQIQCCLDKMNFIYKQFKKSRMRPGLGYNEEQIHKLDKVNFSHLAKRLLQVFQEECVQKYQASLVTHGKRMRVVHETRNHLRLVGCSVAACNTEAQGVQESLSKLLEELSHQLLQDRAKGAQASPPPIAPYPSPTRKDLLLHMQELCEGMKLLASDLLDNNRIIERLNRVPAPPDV

[2] = biological target: T2, Serine/threonine-protein kinase Nek1 (Homo sapiens) (UniProt Q96PY6); settings: at 0.1 µM
T2 sequence (whole entry): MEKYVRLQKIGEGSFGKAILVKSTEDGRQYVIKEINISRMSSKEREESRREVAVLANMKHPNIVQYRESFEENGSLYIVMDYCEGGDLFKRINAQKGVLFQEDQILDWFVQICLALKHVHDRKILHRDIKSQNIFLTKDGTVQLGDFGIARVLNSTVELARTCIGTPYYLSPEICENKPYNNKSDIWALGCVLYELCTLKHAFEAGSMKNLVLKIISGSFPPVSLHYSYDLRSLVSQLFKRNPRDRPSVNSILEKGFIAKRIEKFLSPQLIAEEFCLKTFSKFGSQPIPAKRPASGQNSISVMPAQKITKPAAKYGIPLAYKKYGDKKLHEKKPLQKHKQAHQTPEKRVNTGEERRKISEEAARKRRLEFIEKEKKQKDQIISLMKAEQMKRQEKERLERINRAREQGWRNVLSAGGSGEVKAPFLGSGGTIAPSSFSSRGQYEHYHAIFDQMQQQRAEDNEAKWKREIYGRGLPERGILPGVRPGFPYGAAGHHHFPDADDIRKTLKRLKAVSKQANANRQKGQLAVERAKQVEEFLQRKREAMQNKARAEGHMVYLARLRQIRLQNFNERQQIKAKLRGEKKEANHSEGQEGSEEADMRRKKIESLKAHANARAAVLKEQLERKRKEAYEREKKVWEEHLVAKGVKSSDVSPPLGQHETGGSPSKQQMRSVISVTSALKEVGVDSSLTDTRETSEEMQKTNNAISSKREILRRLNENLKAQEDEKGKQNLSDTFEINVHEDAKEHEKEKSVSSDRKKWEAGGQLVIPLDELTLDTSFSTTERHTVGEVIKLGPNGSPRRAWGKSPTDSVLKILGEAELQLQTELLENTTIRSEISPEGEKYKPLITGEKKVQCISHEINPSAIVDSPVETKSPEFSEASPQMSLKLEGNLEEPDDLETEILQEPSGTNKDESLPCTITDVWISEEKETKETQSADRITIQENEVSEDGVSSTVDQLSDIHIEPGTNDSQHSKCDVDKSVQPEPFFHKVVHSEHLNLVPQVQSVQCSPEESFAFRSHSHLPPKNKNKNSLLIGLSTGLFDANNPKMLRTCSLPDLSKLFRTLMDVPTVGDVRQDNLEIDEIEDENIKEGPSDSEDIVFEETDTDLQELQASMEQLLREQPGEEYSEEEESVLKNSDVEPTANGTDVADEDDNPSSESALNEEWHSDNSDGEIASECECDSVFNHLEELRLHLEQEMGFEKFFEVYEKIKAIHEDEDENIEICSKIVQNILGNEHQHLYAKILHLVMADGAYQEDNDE

[3] = biological target: T2, Serine/threonine-protein kinase Nek1 (Homo sapiens); settings: at 1 µM
[4] = biological target: T3, Serine/threonine-protein kinase Nek2 (Homo sapiens) (UniProt P51955); settings: at 0.1 µM
T3 sequence (whole entry): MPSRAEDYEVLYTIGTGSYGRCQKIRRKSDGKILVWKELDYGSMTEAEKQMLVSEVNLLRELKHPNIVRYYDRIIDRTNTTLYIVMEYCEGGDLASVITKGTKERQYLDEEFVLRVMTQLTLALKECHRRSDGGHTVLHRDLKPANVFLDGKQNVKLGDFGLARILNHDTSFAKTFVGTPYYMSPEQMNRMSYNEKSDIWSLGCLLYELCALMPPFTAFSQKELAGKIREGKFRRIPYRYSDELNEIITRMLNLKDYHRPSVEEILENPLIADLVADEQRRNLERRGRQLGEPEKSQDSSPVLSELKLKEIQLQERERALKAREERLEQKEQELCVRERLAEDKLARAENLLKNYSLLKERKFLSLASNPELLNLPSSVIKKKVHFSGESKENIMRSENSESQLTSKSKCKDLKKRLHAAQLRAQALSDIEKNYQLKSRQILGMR

[5] = biological target: T3, Serine/threonine-protein kinase Nek2 (Homo sapiens); settings: at 1 µM
[6] = biological target: Serine/threonine-protein kinase Nek6 (Homo sapiens) (UniProt Q9HC98); settings: at 0.1 µM
[7] = biological target: Serine/threonine-protein kinase Nek6 (Homo sapiens) (UniProt Q9HC98); settings: at 1 µM
[8] = biological target: Serine/threonine-protein kinase Nek7 (Homo sapiens) (UniProt Q8TDX7); settings: at 0.1 µM
[9] = biological target: Serine/threonine-protein kinase Nek7 (Homo sapiens) (UniProt Q8TDX7); settings: at 1 µM
[10] = biological target: T4, Serine/threonine-protein kinase Nek9 (Homo sapiens) (UniProt Q8TD19); settings: at 0.1 µM
T4 sequence (whole entry): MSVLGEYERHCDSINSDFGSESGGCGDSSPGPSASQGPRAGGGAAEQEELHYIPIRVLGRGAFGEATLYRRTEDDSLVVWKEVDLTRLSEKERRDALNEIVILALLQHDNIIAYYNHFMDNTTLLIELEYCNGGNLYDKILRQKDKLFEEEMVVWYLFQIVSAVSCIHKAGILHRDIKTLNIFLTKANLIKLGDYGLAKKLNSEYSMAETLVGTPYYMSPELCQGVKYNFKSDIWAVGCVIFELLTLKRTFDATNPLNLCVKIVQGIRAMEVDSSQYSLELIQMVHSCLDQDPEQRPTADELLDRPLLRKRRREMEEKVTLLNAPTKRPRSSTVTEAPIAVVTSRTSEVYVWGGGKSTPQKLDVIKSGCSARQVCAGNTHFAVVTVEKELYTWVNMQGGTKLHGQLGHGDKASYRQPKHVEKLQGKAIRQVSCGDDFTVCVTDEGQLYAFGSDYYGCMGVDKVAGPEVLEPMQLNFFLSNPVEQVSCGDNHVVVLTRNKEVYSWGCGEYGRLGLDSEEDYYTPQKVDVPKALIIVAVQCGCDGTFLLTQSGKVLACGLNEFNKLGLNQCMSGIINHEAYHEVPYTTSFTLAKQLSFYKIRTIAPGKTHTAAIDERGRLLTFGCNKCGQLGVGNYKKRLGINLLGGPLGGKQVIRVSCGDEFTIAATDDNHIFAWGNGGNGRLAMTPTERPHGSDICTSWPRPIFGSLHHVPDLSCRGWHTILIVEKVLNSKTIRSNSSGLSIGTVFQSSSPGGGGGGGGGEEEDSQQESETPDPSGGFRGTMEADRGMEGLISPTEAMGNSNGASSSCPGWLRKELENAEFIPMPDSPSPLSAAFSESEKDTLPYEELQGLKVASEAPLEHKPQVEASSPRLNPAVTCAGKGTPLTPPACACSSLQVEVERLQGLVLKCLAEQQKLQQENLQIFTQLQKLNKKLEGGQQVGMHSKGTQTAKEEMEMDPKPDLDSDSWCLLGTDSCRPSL

[11] = biological target: T4, Serine/threonine-protein kinase Nek9 (Homo sapiens); settings: at 1 µM
[12] = biological target: Serine/threonine-protein kinase PLK1 (Homo sapiens) (UniProt P53350); settings: at 0.1 µM
[13] = biological target: Serine/threonine-protein kinase PLK1 (Homo sapiens) (UniProt P53350); settings: at 1 µM
[14] = biological target: T5, Dual specificity protein kinase TTK (Homo sapiens) (UniProt P33981); settings: at 0.1 µM
T5 sequence (whole entry): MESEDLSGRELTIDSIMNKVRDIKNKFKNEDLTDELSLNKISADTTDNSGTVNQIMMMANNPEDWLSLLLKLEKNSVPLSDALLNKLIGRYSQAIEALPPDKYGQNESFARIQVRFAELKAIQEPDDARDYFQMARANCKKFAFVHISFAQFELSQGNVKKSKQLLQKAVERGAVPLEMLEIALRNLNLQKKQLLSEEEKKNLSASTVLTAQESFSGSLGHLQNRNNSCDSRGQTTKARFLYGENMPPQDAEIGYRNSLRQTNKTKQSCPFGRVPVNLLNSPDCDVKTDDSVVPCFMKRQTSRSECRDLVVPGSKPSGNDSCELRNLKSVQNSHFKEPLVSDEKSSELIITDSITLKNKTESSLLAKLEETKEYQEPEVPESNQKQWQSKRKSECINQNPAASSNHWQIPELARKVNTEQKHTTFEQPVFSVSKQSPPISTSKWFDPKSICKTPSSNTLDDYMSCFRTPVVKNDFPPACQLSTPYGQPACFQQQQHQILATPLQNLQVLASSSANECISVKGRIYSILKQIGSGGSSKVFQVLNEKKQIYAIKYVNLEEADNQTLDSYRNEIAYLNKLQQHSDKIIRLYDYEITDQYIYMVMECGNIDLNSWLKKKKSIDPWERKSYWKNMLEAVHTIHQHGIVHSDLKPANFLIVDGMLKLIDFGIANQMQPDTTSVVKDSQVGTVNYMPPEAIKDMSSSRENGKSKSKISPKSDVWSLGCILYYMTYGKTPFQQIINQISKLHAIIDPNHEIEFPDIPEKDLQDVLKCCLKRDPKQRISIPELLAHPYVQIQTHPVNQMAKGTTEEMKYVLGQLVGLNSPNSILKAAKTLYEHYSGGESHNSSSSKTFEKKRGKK

[15] = tested on: T6, Receptor-type tyrosine-protein kinase FLT3 (Homo sapiens), P36888 [D835Y]; settings: at 1 µM
T6 sequence (whole entry): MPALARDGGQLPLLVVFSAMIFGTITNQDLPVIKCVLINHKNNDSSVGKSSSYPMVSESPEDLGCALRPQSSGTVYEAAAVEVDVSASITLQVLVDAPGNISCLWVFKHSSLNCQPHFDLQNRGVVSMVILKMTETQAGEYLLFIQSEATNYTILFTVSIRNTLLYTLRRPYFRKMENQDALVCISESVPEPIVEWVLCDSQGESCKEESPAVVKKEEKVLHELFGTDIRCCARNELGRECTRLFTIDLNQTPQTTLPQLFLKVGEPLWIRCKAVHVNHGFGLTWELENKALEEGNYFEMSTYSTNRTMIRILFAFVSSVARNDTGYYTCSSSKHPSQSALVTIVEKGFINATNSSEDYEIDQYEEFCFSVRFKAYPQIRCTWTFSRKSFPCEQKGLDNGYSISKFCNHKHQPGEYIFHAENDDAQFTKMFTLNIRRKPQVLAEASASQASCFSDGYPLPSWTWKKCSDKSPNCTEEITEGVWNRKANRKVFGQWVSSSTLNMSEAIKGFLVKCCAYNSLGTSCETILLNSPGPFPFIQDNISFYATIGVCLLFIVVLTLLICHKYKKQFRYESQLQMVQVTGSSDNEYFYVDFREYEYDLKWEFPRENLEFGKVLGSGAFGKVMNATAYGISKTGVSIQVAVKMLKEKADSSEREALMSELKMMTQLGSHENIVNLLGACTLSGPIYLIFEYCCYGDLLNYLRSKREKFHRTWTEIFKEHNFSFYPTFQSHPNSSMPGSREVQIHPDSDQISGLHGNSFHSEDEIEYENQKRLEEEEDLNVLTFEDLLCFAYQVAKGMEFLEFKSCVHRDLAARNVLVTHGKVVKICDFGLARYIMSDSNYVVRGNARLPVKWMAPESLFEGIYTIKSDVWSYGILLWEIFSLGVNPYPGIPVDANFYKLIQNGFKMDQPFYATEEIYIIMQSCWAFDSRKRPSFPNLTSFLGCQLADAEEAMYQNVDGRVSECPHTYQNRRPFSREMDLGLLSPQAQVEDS

[16] = biological target: Vascular endothelial growth factor receptor 3 (Homo sapiens) (UniProt P35916); settings: at 0.1 µM
[17] = biological target: Vascular endothelial growth factor receptor 3 (Homo sapiens) (UniProt P35916); settings: at 1 µM
[18] = biological target: Macrophage colony-stimulating factor 1 receptor (Homo sapiens) (UniProt P07333); settings: at 0.1 µM
[19] = biological target: Macrophage colony-stimulating factor 1 receptor (Homo sapiens) (UniProt P07333); settings: at 1 µM
[20] = biological target: Tyrosine-protein kinase Fyn (Homo sapiens) (UniProt P06241); settings: at 0.1 µM
Tyrosine-protein kinase Fyn (Homo sapiens), sequence (P06241 2-537 limits assumed): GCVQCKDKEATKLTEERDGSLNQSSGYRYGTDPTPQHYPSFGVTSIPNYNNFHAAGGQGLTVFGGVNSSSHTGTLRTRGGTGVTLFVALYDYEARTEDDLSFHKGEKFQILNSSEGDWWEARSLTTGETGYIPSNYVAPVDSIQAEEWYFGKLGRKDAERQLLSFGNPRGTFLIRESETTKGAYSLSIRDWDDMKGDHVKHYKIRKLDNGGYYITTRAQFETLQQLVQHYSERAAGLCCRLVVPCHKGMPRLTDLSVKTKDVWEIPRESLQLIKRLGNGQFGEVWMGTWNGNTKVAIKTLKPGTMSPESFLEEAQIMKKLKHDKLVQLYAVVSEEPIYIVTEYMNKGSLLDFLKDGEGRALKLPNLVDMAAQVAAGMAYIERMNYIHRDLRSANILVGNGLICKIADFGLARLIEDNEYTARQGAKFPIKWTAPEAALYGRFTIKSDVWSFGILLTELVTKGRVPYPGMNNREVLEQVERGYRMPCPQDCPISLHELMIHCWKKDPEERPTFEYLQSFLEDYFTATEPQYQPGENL

Vascular endothelial growth factor receptor 3 (Homo sapiens), sequence (P35916 whole entry): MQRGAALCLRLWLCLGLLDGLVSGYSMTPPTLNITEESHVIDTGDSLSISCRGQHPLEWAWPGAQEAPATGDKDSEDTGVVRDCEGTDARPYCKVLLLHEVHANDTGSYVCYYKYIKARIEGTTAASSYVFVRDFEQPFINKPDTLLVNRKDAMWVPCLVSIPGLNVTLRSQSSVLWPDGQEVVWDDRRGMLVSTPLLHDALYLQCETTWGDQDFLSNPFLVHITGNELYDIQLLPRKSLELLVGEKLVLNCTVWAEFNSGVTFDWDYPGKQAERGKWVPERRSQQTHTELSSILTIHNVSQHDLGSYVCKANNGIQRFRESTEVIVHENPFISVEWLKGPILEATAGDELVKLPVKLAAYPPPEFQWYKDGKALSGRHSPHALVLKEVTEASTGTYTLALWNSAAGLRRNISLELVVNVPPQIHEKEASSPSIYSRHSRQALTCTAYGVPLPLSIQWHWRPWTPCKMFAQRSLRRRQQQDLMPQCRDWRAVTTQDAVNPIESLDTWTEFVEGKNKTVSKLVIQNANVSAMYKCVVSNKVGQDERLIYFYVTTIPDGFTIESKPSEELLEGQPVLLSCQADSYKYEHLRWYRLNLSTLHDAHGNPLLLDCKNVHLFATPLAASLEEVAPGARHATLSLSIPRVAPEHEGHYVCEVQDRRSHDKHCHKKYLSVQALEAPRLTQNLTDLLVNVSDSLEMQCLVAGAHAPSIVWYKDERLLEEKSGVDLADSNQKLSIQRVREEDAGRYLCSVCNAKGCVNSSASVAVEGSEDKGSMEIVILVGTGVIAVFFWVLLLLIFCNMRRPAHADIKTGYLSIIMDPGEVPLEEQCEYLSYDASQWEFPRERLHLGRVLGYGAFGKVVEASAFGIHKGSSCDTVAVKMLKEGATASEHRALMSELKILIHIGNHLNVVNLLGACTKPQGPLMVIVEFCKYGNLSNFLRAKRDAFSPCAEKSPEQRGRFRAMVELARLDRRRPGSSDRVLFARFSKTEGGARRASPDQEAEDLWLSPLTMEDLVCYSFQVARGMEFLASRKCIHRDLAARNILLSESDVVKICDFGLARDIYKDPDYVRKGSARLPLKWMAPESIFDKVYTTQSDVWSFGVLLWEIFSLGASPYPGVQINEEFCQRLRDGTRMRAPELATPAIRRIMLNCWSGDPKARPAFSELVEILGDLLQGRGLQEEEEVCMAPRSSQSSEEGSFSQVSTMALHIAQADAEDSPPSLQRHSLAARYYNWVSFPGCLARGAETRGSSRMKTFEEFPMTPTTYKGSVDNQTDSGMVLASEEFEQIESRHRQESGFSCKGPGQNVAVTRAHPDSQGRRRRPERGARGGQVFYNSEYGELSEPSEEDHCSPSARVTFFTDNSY
Serine/threonine-protein kinase Nek7 (Homo sapiens), sequence (Q8TDX7 whole entry, looked up): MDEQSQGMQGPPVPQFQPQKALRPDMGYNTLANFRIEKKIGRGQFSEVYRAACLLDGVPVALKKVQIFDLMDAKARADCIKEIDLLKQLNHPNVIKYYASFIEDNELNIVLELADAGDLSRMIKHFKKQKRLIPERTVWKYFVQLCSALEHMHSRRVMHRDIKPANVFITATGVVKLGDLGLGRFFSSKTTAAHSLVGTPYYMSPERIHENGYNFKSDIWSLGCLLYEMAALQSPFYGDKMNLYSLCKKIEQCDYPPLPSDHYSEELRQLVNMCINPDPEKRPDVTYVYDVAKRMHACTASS
Serine/threonine-protein kinase Nek6 (Homo sapiens), sequence (Q9HC98 whole entry): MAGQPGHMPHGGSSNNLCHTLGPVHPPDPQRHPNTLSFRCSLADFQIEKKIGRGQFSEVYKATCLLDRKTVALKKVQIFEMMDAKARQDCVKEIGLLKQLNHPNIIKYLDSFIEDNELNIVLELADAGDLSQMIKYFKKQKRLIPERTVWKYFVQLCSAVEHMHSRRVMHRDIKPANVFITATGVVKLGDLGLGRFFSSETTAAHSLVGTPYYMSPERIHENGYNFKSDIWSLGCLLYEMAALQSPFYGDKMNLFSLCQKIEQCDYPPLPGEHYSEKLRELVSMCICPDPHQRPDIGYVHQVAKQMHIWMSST
Serine/threonine-protein kinase PLK1 (Homo sapiens), sequence (P53350 whole entry): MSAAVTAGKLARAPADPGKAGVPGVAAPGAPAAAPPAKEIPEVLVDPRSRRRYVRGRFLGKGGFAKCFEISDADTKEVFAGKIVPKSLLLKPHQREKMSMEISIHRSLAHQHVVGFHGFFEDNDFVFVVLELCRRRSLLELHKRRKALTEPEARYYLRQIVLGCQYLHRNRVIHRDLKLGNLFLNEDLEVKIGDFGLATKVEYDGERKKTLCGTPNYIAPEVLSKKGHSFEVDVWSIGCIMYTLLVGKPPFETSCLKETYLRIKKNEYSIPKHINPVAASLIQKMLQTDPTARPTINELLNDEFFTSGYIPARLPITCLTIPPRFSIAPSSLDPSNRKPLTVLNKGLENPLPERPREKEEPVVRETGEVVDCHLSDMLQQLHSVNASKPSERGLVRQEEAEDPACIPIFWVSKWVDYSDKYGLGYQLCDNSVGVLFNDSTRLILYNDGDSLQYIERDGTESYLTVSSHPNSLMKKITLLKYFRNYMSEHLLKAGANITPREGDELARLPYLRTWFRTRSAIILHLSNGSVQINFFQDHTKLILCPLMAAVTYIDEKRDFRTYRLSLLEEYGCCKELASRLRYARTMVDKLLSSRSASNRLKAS
Macrophage colony-stimulating factor 1 receptor (Homo sapiens), sequence (P07333 whole entry): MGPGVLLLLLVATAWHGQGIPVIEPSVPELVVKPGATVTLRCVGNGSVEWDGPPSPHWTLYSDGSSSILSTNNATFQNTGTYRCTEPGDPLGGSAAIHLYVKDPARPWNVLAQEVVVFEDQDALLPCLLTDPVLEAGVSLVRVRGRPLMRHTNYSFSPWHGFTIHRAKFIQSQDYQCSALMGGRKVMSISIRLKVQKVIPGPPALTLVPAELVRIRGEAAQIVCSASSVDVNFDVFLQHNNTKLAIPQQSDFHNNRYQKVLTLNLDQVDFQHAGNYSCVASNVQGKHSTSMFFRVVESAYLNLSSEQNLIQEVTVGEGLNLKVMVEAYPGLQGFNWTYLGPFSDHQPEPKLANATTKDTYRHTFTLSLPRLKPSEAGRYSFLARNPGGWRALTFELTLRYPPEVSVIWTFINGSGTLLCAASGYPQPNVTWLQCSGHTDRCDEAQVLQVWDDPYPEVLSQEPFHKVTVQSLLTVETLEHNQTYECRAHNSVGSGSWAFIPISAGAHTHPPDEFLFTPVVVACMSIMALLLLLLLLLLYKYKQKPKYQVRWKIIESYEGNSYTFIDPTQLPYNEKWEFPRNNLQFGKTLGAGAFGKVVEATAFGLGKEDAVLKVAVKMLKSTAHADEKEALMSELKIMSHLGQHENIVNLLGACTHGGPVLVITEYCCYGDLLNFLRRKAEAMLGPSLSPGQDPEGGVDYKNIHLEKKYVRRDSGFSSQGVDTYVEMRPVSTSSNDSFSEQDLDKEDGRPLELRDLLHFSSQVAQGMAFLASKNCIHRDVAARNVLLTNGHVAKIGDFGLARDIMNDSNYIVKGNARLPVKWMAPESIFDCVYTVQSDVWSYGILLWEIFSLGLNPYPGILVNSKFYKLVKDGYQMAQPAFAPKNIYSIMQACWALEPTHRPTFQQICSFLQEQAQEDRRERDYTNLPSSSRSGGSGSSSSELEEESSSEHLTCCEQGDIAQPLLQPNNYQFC

Row | SMILES | inhibition [1] | inhibition [2] | inhibition [3] | inhibition [4] | inhibition [5] | inhibition [6] | inhibition [7] | inhibition [8] | inhibition [9] | inhibition [10] | inhibition [11] | inhibition [12] | inhibition [13] | inhibition [14] | inhibition [15] | inhibition [16] | inhibition [17] | inhibition [18] | inhibition [19] | inhibition [20]
1 | COC(=O)Nc1nc2ccc(Oc3ccc(NC(=O)Nc4cccc(Cl)c4)cc3)cc2[nH]1 | 1.25% | 0.97% | 0.11% | 0.46% | 0.04% | 2.21% | -0.77% | 1.46% | 1.97% | 5.35% | 2.84% | -0.55% | 0.69% | 2.99% | 1.8% | 4.07% | 9.34% | 16.5% | 45.2% | 0.86%
2 | N#Cc1c(NC(=O)c2ccc(F)cc2)sc2c1CCCC2 | 3.72% | 9.69% | 3.09% | 2.18% | 1.31% | 2.27% | 2.25% | 2.7% | 2.46% | 3.12% | 0.67% | 4.32% | 2.6% | 4.36% | 2.85% | 0.08% | -0.81% | 0.56% | -0.85% | -0.49%
3 | [O-][S+]1CCN(Cc2ccc(-c3ccc4ncnc(Nc5ccc(OCc6cccc(F)c6)c(Cl)c5)c4c3)o2)CC1 | 7.12% | 1.83% | 3.84% | 6.03% | 7.92% | 12.5% | 1.99% | 2.99% | 8.43% | 12.2% | 11.6% | 4.06% | 4.68% | 14.8% | -0.26% | 4.68% | 7.72% | 1.84% | 5.71% | 1.57%

From ChEMBL document CHEMBL1961873, “Compounds: GSK PKIS; Assays: Nanosyn kinase panel” (2012)
